The supplement of paper PMC7411640
Where a name gives a salt, the structure may show the parent alone.

Tested on: MDA-MB-468
Assay: phospho-S6 immunofluorescence (DAPI-normalised), per-plate z-score; higher = higher phospho-S6 signal (less pathway suppression)
Conditions: 24 h
Procedure: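 GPCR-targeted compound library (MedChemExpress HY-L006) tested on MDA-MB-468 PTEN-null TNBC cells in 384-well plates at 0.1, 1 or 10 uM, combined with vehicle, GDC0941 450 nM or lapatinib 1 uM, for 24 h. Phospho-S6 (S240/244) immunofluorescence normalised to DAPI and expressed as a per-plate z-score; values are the mean of biological triplicates.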

| SMILES | phospho-S6 immunofluorescence (z-score) (co-treatment: GDC0941 450 nM) | phospho-S6 immunofluorescence (z-score) (co-treatment: lapatinib 1 uM) | phospho-S6 immunofluorescence (z-score) (co-treatment: vehicle) |
| --- | --- | --- | --- |
| O=C(Nc1cc(Cl)cc(Cl)c1)[C@H]1CCCC[C@H]1C(=O)O (compound 10 µM) | 0.83 | 0.12 | 0.42 |
| C[C@H]1C[C@H]2[C@@H]3CCC4=CC(=O)C=C[C@]4(C)[C@H]3C(=O)C[C@]2(C)[C@@]1(O)C(=O)CO [Meprednisone] (compound 10 µM) | 0.11 | -0.5 | -0.52 |
| C[C@@H](O[C@H]1OCCN(Cc2n[nH]c(=O)[nH]2)[C@H]1c1ccc(F)cc1)c1cc(C(F)(F)F)cc(C(F)(F)F)c1 [Aprepitant] (compound 10 µM) | -1.22 | -1.02 | 0.64 |
| CC(C)OC(=O)CCC/C=C\C[C@@H]1[C@@H](CC[C@@H](O)CCc2ccccc2)[C@H](O)C[C@@H]1O [Latanoprost] (compound 10 µM) | 0.61 | -0.08 | -0.18 |
| CCCN(CCN1CCN(c2ccccc2OC)CC1)C1CCc2ncsc2C1 (centres undefined) [ST-836 (hydrochloride)] (compound 10 µM) | 0.29 | -0.62 | 0.1 |
| CC(C)N(CCCCOCC(=O)O)c1cnc(-c2ccccc2)c(-c2ccccc2)n1 (compound 10 µM) | 1.34 | 1.89 | 0.56 |
| CC(=O)OCC(=O)[C@@]1(O)CC[C@H]2[C@@H]3CCC4=CC(=O)CC[C@]4(C)[C@H]3C(=O)C[C@@]21C [Cortisone (acetate)] (compound 10 µM) | 0.51 | 1.06 | 0.93 |
| Cc1ccc(S(=O)(=O)N2CCCC2c2ccc(F)cc2)cc1 (centres undefined) (compound 10 µM) | -2.47 | 0.46 | -1.81 |
